Hits are enriched below; roughly 10% of the tested compounds scored in any of these assays.
PNC inhibitor – blocks assembly of the perinucleolar compartment; actives 3.1% (n = 140,000); PC3M PTB-GFP, PNC prevalence imaging, 16 h; hits give low values; activity change (PNC), negative = inhibition, % at 10 µM; AID 2417;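 active means readout at or below -70, meaning at least 70% loss of cells showing the perinucleolar compartment, a nuclear body marking cancer cells; inconclusive means readout between -30 and a set limit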;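 further: plate controls were DMSO wells for no effect and camptothecin positive control wells for full effect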
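PC3M cells stably expressing PTB-GFP, 750–1000 cells/well, treated 16 h at 37 °C with compound (23 nl of library stock), in duplicate. After paraformaldehyde fixation and Hoechst stain, imaged at 20x; PNC prevalence scored by image analysis.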
ALDH1A1 inh – blocks purified human ALDH1A1 activity | P00352 | Purified ALDH1A1, NADH fluorescence, propionaldehyde substrate | Potency, µM (series often up to 75.3 µM), inactives show at the top dose activity, negative = inhibition, actives largely listed as inhibitors | actives 7.3% (n = 220,000) | AID 1030;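 further: potency means the concentration at half of the fitted maximal effect; plate controls were no enzyme wells and a reference inhibitor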
HPGD inh – HPGD (human) dehydrogenase inhibition | actives 4.3% (n = 150,000) | AID 894 | purified HPGD, NADH fluorescence kinetic, PGE2 substrate | Potency, µM, inactives show at the top dose activity change, negative = inhibition, most hits filed as inhibitors; further: potency means the concentration at half of the fitted maximal effect
Target sequence (P15428 whole entry, looked up): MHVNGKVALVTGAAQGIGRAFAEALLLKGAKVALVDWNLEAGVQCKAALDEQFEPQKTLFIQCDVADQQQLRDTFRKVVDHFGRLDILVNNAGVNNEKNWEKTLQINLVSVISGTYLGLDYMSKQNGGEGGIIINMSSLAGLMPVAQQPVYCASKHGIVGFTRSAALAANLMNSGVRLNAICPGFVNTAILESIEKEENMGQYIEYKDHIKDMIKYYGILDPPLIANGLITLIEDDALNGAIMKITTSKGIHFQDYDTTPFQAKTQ
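NADH formation kinetics: reaction with 30 uM PGE2 and 1 mM NAD+ (final), 20 nM enzyme, Tris-HCl pH 8 with Tween 20, after 15 min compound preincubation at room temperature. Fluorescence change, last versus first of five reads.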
LMNA splice mod – changes lamin A minigene splicing in HeLa cells. HeLa LMNA splicing GFP/RFP minigene ratio, 48 h. Potency, µM (series often up to 46.1 µM), inactives show at the top dose ratio change, negative = inhibition, usual class: inhibitors. actives 0.01% (n = 200,000). AID 1487; active means well fitted inhibition curve with a large enough effect in the signal ratio, with a control signal flat, not every such curve was filed as active; inconclusive means small, poorly fitted or top-dose-only effect, or effect the other way, or a change in a side signal; the % refers to the signal ratio; further: potency means the concentration at half of the fitted maximal effect
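S3 HeLa stable clones carrying a lamin A-EGFP splicing minigene plus DsRed2 were seeded at 600 cells/well in Opti-MEM with 2% FBS, pin-dosed and incubated 48 h at 37°C. Acumen cytometry (488 nm) gave the GFP/RFP total-intensity ratio.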
ALOX12 inhib – inhibitors of human 12-lipoxygenase (ALOX12). purified 12-hLO, xylenol orange hydroperoxide absorbance. P18054. Potency, µM (titrated, usually from 57.1 µM), for the others: at the top dose activity change, negative = inhibition, hits mostly inhibitors. actives 0.12% (n = 150,000); active means well fitted inhibition curve with a large enough effect; inconclusive means small, poorly fitted or top-dose-only effect; further: potency means the concentration at half of the fitted maximal effect; nearly all actives have a fitted effect of over 55% in size
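Hydroperoxide output read as Fe(III)-xylenol orange absorbance, 573-to-405 nm ratio, after 30 min reaction with 40 uM arachidonic acid. Enzyme: 150 nM purified human 12hLO, 15 min compound preincubation; 25 mM Hepes pH 7.0, room temperature.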
* hit, by the source's call; i = inactive; ? = inconclusive; / = no result shown; [ ] = another dose, or the depositor's remark. Unless noted, the call rests on the fitted dose curve; in most records, active means well fitted inhibition curve with a large enough effect (not every such curve was filed as active); inconclusive means small, poorly fitted or top-dose-only effect, or another doubt; inactive means no such curve, though single readings can be large or run the other way. Unless noted, on the % scale 0 is the no-effect control and ±100 the full control effect.

SMILES | PNC inhibitor | ALDH1A1 inh | HPGD inh | LMNA splice mod | ALOX12 inhib
COc1ccc(NC(=O)c2oc3ccc(S(=O)(=O)N4CCCCC4)cc3c2C)cc1Cl | / | / | / | -14%[46 µM] | /
COc1ccc(NC(=O)CSc2c3c(nc4ccccc24)CCCC3)c(OC)c1 | -113* | -5% | -7% | ? | -1%
COc1ccc(S(=O)(=O)Nc2cc(C(C)C)c(O)cc2C)cc1 | -3 | 0.32µM* | -4% | 6% | -19%
O=c1c(C/C=C/c2ccccc2)c(O)ccn1Cc1cccc(Cl)c1 | / | -10% | / | / | /
Clc1ccccc1-c1nnn(Cc2ccc(-c3nn[nH]n3)cc2)n1 | 17 | 16µM* | 13µM* | 4% | -4%
O=C(O)CCNCC(=O)O | / | 11%[13.5 µM] | -1% | / | -3%[11.4 µM]
Cc1ccc(SC2CC(=O)N(c3ccc4c(c3)OCCO4)C2=O)cc1 (configuration not stated) | / | 2.5µM* | / | -21%[46 µM] | /
Cc1cccc(NC(=O)CN2C(=O)S/C(=C\c3ccccn3)C2=O)c1 | / | 4% | / | ? | /
O=C(O)CC(Cn1[nH]nnc1=S)c1ccccc1 (configuration not stated) | ? | 10µM* | -27% | 6% | -1%
CCCCC/C=C\C\C=C/C=C/C=C/[C@@H](O)[C@@H](O)CCCC(=O)O | / | 14% | -9% | / | 0%
CC(C)OC(=O)CSc1n[nH]c(-c2cccnc2)n1 | -7 | -9% | 16µM* | ? | 4%
Cn1c(NC(=O)CCc2ccccc2)cc(=O)n(C)c1=O | 10 | ? | -6% | 8% | -2%
Cc1ccccc1-c1nccc(NCCN2CCOCC2)n1 | / | 32µM* | / | 6% | /
Nc1nc(N)c2nc(CNc3ccc(C(=O)N[C@H](CCC(=O)O)C(=O)O)cc3)cnc2n1 | / | / | / | / | -2%
Cc1cccc(Oc2nc3c(c(=O)n(C)c(=O)n3C)n2C)c1 | / | -2% | / | 42%[46 µM] | /
Cc1ccc(C)c(Cn2c(CN(C)Cc3ccccc3)nc3c2c(=O)n(C)c(=O)n3C)c1 | 7 | ? | -18% | 5% | -7%
COCCCN(C(=S)NC(=O)C(C)(C)C)c1c(N)n(Cc2ccccc2)c(=O)[nH]c1=O | / | 28µM* | / | / | /
O=C(NCC(c1cccnc1)N1CCN(Cc2ccccc2)CC1)C(=O)Nc1cccc(Cl)c1 (configuration not stated) | / | / | / | 10%[46 µM] | /
O=C(Nc1ccc(Cl)c(Cl)c1)c1ccc(Cl)c(Cl)c1 | / | -7% | / | 8%[46 µM] | /
Cc1ccc(C)c(CN2C(=O)c3ccccc3Sc3ccc(C(=O)NC4CCCC4)cc32)c1 | / | / | / | -3%[46 µM] | /
O=C(Nc1ccccc1Br)C1CC(=O)N(c2ccc3c4c(cccc24)CC3)C1 (configuration not stated) | 47 | 20µM* | -15% | ? | 0%
COc1cccc(C(=O)N/N=c2\oc3c(OC)cccc3cc2C(=O)NCc2ccccc2)c1 | 19 | 0.32µM* | -2% | 7% | -2%
Nc1cc(Cl)ccc1Oc1ccc(Cl)cc1 | 3 | 1.6µM* | 22µM* | -9% | -5%
O=C(Nc1cccc(C(=O)N2CCCCCC2)c1)c1ccco1 | 48 | 4% | 25µM* | -2% | 3%
CCC(=O)N1CCc2cc(CNC(=O)c3ccc(F)cc3)ccc21 | / | / | / | 21%[46 µM] | /
SMILES | PNC inhibitor | ALDH1A1 inh | HPGD inh | LMNA splice mod | ALOX12 inhib
Cc1ccc(OCCN2C(=O)c3ccccc3C2=O)c([N+](=O)[O-])c1 | -14 | ? | -22% | ? | -1%
Cc1cccn2c(=O)cc(CSc3nnc(NC(=O)COc4ccc(F)cc4)s3)nc12 | / | / | / | -5%[46 µM] | /
CCOC(=O)c1c(O)c2cc(Cl)ccc2n(CC)c1=O | / | 20µM* | / | / | /
Fc1ccc(CNc2ncnc3onc(-c4ccc(F)cc4)c23)cc1 | / | / | / | 0%[46 µM] | /
NNc1ccccc1C(F)(F)F | / | 18µM* | / | 7%[46 µM] | /
CC(=O)N1CCN(CC(=O)Nc2ccccc2Sc2ccccc2)CC1 | -18 | ? | 0% | ? | -3%
Cc1ccc(NC(=O)NNC(=O)c2ccccc2)cc1 | / | 3% | / | / | /
O=C(CCSc1ccccc1)N1CCN(C(=O)c2ccco2)CC1 | -91* | 22µM* | -14% | 10% | 5%
N[C@@H](CSC1(c2ccc(Cl)cc2)c2ccccc2-c2ccccc21)C(=O)O | / | 9%[13.5 µM] | -6% | / | 4%[11.4 µM]
CCOc1cccc(C(=O)Nc2cccc(C(C)=O)c2)c1 | 45 | 6% | -9% | ? | 0%
O=C(Nc1cc(S(=O)(=O)N2CCOCC2)ccc1N1CCCC1)c1ccc2c(c1)S(=O)(=O)c1ccccc1C2=O | / | 2.2µM* | / | 23%[46 µM] | /
O=C(CN1CCN(c2ccccc2)CC1)Nc1cccc(C(F)(F)F)c1 | 32 | 1% | -14% | -5% | -6%
CCCCc1nn2c(=O)cc(COC(=O)c3ccccc3NC(=O)c3cccs3)nc2s1 | / | / | / | 7%[46 µM] | /
Cc1sc(NC(=O)C2CCCO2)c(C#N)c1C (configuration not stated) | -92* | 25µM* | -27% | 12% | 8%
COc1ccc(-n2cccc2/C=C2\C(=N)N3N=C(C(C)C)SC3=NC2=O)cc1 | / | ? | / | 13%[9.22 µM] | /
O=C(/C=C/c1ccccc1F)c1cccc([N+](=O)[O-])c1 | 26 | ? | -18% | ? | 2%
CCOc1cc(C)c(C(C)C)cc1S(=O)(=O)NCc1ccccn1 | -82* | 14µM* | 2% | 13% | -1%
COc1ccccc1-c1nnc(SCCOc2ccccc2C)o1 | / | / | / | -21%[46 µM] | /
NNC(=O)/C(=N/Nc1ccccc1)S(=O)(=O)c1ccc(Cl)cc1 | ? | 13µM* | -18% | ? | -5%
Cn1c(CCN2CCCCC2)nc2cc([N+](=O)[O-])ccc21 | ? | ? | -27% | ? | -16%
CSc1nsc(/C=C/Nc2ccc(C)c(C)c2)c1C#N | / | 14µM* | / | ? | /
COc1ccc(NC(=O)N(Cc2ccco2)C2CCN(C(C)=O)CC2)c(OC)c1 | / | / | / | 7%[46 µM] | /
CCOC(=O)c1ccc(NC(=S)NC(=O)COc2ccccc2)cc1 | 33 | 22µM* | ? | 5% | -8%
S=c1[nH]nc(CSCCOc2ccc(Cl)cc2Cl)o1 | / | 0.1µM* | / | ? | /
CCCCOC(=O)Nc1ccc(N(C)C)cc1 | ? | ? | 32µM* | 12% | 1%
